This is an account of results in PubChem BioAssay (EPA / NIEHS).

Calls of active or inactive are those of the source. The calls were made as follows: active = hit-call score of the fitted dose curve at least 0.9, where 1 is the maximum; inactive = score below 0.9.

A word on the AC50: it is the concentration giving half of the maximal activity seen.

The experiment in a line: APR_HepG2_CellLoss_72hr: Apredica 72-hour HepG2 Assay for Cell Loss (AID 2282915). The note with it: high-content imaging. The method, then:
APR_HepG2_72hr is a cell-based, multiplexed-readout assay that uses HepG2, a human liver cell line, with measurements taken at 72 hours after chemical dosing in a 384-well plate.APR_HepG2_CellLoss_72hr is one of 10 assay component(s) measured or calculated from the APR_HepG2_72hr assay. It is designed to make measurements of cell number, a form of viability reporter, as detected with fluorescence intensity signals by HCS Fluorescent Imaging technology.Data from the assay component APR_HepG2_CellLoss_72hr was analyzed into 1 assay endpoint. This assay endpoint, APR_HepG2_CellLoss_72hr, was analyzed with bidirectional fitting relative to DMSO as the negative control and baseline of activity. Using a type of viability reporter, measures of all nuclear dna for gain or loss-of-signal activity can be used to understand the viability at the cellular-level. Furthermore, this assay endpoint can be referred to as a secondary readout, because this assay has produced multiple assay endpoints where this one serves a viability function. To generalize the intended target to other relatable targets, this assay endpoint is annotated to the cell cycle intended target family, where the subfamily is proliferation.
Cells were treated with dimethyl sulfoxide (DMSO) as a solvent control at a final concentration of 0.5% v/v or with compounds in DMSO with a resulting final DMSO concentration of 0.5% v/v. Compound treatment was done at concentrations of 0.39, 0.78, 1.56, 3.12, 6.24, 12.5, 25, 50, 100, and 200 uM in duplicate on each plate. Cells were treated with compounds for 1, 24, or 72 hr. Carbonyl […] m-chloro-phenylhydrazone (CCCP) and taxol were used as positive controls for mitochondrial function and cytoskeletal stability, respectively; DMSO served as the negative control for this experiment. Cells were fixed by the direct addition of 50 uL formaldehyde in Hank's Balanced Salt Solution (HBSS) to a final concentration of 3.7%. After incubation in the fixation medium for 30 min at room temperature (293-298 K), cells were rinsed twice with HBSS and treated with cell permeabilization buffer (16 uL of 0.5% Triton X-100) for 10 min at room temperature (293-298 K) before labeling. For mitochondrial membrane potential and mitochondrial measurements, pre-fixed cells were incubated with 50 uL of MitoTracker Red CMXRos (Invitrogen) at a concentration of 250 nM for 30 min before fixation. In the remaining cases, post-fixed cells were labeled by incubation with a multiplexed mixture of primary antibodies in HBSS for 60 min at room temperature (293-298 K) to detect immunoreactivity of c-Jun (1:500), phospho-histone H3 (1:100), phospho-histone H2A.x (1:200), p53 (1:400), alpha-tubulin (1:200) and Hoechst 33342 (2 ug/mL). Cells were labeled for multiplexed imaging on two separate plates: a) Hoechst 33342, MitoTracker Red, phospho-histone H3, and alpha-tubulin, and b) Hoechst 33342, phospho-histone H2A.x, and c-Jun. A final rinse with HBSS (50 uL) was performed before analysis. The primary and secondary antibodies for the proteins were phospho-histone H3 (rabbit anti-phospho-histone H3 and FITC-donkey anti-rabbit IgG), phospho-histone H2A.x (mouse anti-phospho-histone H2A.x and FITC-donkey anti-mouse IgG), c-Jun (rabbit anti-phospho-c-Jun and Cy3-donkey anti-rabbit IgG), p53 (sheep anti-p53 and Cy5-donkey anti-sheep IgG), alpha-tubulin (mouse anti-alpha-tubulin and Cy5-donkey anti-mouse IgG). These antibodies are available as the CellCiphr HepG2 assay kit (Millipore).Digital images of each well were captured using a Cellomics ArrayScan VTI (Thermo Scientific Cellomics) (0.8 NA objective, 0.63x optical coupler, and XF-93 filter set) at 20x magnification. The images were acquired using the autofocus feature of the ArrayScan instrument, which entails the following steps. First, the camera focuses on channel 1 (Hoechst 33342), where nuclei are identified. Second, a Z offset of 1 um is used for capturing mitochondria (MitoTracker Red). […]
Regarding `C=CC(=O)NCNC(=O)C=C`, the outcome was inactive.
`CCCCCCCCCC[N+](C)(C)CCCCCCCCCC`: the AC50 is 3.25 µM (active).
Take `Nc1ccc(-c2ccc(N)cc2)cc1`: the compound was called inactive.
Regarding `Oc1ccc(C(c2ccc(O)cc2)(C(F)(F)F)C(F)(F)F)cc1`, the AC50 was 36.7 µM (active).
As to `N#Cc1ccc(N(CC(N)=O)CC(F)(F)F)cc1C(F)(F)F`, the compound was classed as inactive.
Still for that read-out and setting: the same measure for `c1cc2ccc3cccc4ccc(c1)c2c34`: “inactive”.
With `ClC1=C(Cl)[C@]2(Cl)[C@@H]3[C@@H]4C[C@@H]([C@H]5O[C@@H]45)[C@@H]3[C@@]1(Cl)C2(Cl)Cl`, the AC50 is 34.4 µM (active).
Same read-out and setting: under `CC1=C2C[C@H]3[C@@H](CC=C4C[C@@H](O)CC[C@@]43C)[C@@H]2CC[C@]12O[C@@H]1C[C@H](C)CN[C@H]1[C@H]2C` stands 25.3 µM (active); under `CO/C=C(/C(=O)OC)c1ccccc1COc1cccc(C(F)(F)F)n1`, 3.39 µM (active).
Regarding `O=C(N[C@H]1CN2CCC1CC2)c1cc2ccoc2cn1`, the compound was classed as inactive.
As for `O=C(O)C(F)(F)C(F)(F)C(F)(F)C(F)(F)C(F)(F)C(F)(F)C(F)(F)C(F)(F)C(F)(F)F`, the half-maximal activity concentration (AC50) is 96 µM (active).
Turning to `O=C(O)C(F)(F)C(F)(F)C(F)(F)C(F)(F)C(F)(F)C(F)(F)C(F)(F)C(F)(F)F`, the AC50 is 110 µM (active).
For `Cc1ccccc1O`, the call was inactive.
Regarding `ClC1=C(Cl)[C@]2(Cl)[C@@H]3[C@@H](Cl)[C@H]4O[C@H]4[C@@H]3C1(Cl)C2(Cl)Cl`, the AC50 was 75.4 µM (active).
For the compound `O=C(O)C(F)(F)C(F)(F)C(F)(F)C(F)(F)C(F)(F)F`, the compound was classed as inactive.
Consider `CC(C)(c1ccccc1)c1ccc(O)cc1`, for which the AC50 is 63.3 µM (active).
In the case of `C1CC2OC2CC1C1CO1` (stereo not given), the outcome was inactive.
Regarding `ClC(Cl)=C(c1ccc(Cl)cc1)c1ccc(Cl)cc1`, the AC50 was 50 µM (active).
In the case of `C[C@]12CCC(=O)C=C1CC[C@@H]1[C@@H]2CC[C@@]2(C)[C@H]1CC[C@]2(C)O`, the compound was classed as inactive.
In the case of `O=C(NC(=O)c1c(F)cccc1F)Nc1cc(Cl)c(OC(F)(F)C(F)F)c(Cl)c1`, the result was inactive.
Regarding `O=C(NC(=O)c1cc(F)c(F)cc1Cl)Nc1cc(F)ccc1N1CCC(C(=O)O)CC1`, the result was inactive.
As to `CCCCCCCCCc1ccc(O)cc1`, the compound was classed as inactive.
`Nn1cnnc1`: the compound was called inactive.
With `O=S(=O)(O)C(F)(F)C(F)(F)C(F)(F)C(F)(F)C(F)(F)C(F)(F)F`, the compound was called inactive.
Turning to `CCNc1nc(NC(C)C)nc(SC)n1`, the result was inactive.
Regarding `C[C@]12CCC(=O)C=C1CC[C@@H]1[C@@H]2CC[C@]2(C)C(=O)CC[C@@H]12`, the call was inactive.
For `CC(c1ccc(O)cc1)(c1ccc(O)cc1)c1ccc(O)cc1`, the AC50 is 115 µM (active).
For the compound `CC(C)(O)C(=O)Nc1ccc([N+](=O)[O-])c(C(F)(F)F)c1`, the outcome was inactive.
The same measure, in the same setting: the same measure for `CN(C)CCO`: “inactive”.
As for `CCCCCCOC(=O)c1ccccc1C(=O)OCCCCCC`, the AC50 is 102 µM (active).
For `CCC(C)c1cc([N+](=O)[O-])cc([N+](=O)[O-])c1O` (stereo not given), the concentration at half-maximal activity (AC50) was 51 µM (active).
For `CCOP(=S)(OCC)SCSC(C)(C)C`, the call was inactive.
With `Oc1c(Cl)c(Cl)c(Cl)c(Cl)c1Cl`, the half-maximal activity concentration (AC50) is 55.9 µM (active).
On to `CCCN(CCC)N=O`, for which the call was inactive.
Take `Clc1ccc(Cl)cc1`: the compound was called inactive.
Consider `ClC1=C(Cl)[C@]2(Cl)[C@@H]3[C@H]4C[C@H]([C@@H]5O[C@H]45)[C@@H]3[C@@]1(Cl)C2(Cl)Cl`, for which the result was inactive.
For the compound `Cc1cc(-c2ccc(N)c(C)c2)ccc1N`, the compound was called inactive.
As for `Cc1cccc(C)c1N`, the compound was classed as inactive.
On the same count and under the same terms, under `Cc1ccccc1[N+](=O)[O-]` stands “inactive”; under `Cc1ccc(O)c(C)c1`, “inactive”.
